Compound activity: PubChem, several laboratories
Rows were chosen to be rich in hits. Some 4.9% of all compounds tested hit in one or more screens of this group.
CSC inhib: cancer stem cell viability inhibitors, primary screen, luminescence. cancer stem cell-like cells viability. inhibition, % at 7.5 µM. hit rate 1.1% among 300,000. AID 2717, 2010; in the data active means inhibition above about 75%; inconclusive means no clear call, values can overlap the other calls; tested in HMLE shEcad cells
Beta apoptosis: inhibitors of cytokine-induced beta cell apoptosis, primary screen, luminescence; AID 435005, 2010; protection from apoptosis, % (concentration not given with the values); INS-1E cytokine-induced death, ATP luminescence, 48 h; percent of positive-control rescue, neutral wells zero; hit rate 0.8% among 300,000;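 active means Every replicate reaches about 75%, or at least half do and their mean reaches it too, limit read from the data; inconclusive means At least half of replicates reach the limit but their mean does not; inactive means Under half of replicates reach the limit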;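 further: higher means more ATP so stronger rescue from cytokine killing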
Mdm2-MdmX inh: inhibitors of human Mdm2-MdmX association, primary screen, cell-based, luminescence, split luciferase, SaOS-2, uHTS. SaOS-2 split-luciferase Mdm2/MdmX complementation. inhibition, % at 8 µM. hit rate 3% among 330,000. AID 485346, 2010;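 active means inhibition of at least 50% at 8 µM in the primary screen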
PP5 inh: PP5 phosphatase inhibitors, primary screen, biochemical, fluorescence; Serine/threonine-protein phosphatase 5 (Homo sapiens), P53041; purified PP5c, OMFP substrate fluorescence; inhibition, % at 6.7 µM; hit rate 0.18% among 320,000; AID 1987, 2009;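 active means inhibition above the campaign's mean inhibition across all tested compounds plus 3 SD, cut at about 9.5% in these data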
Calb FLC: C. albicans growth inhibition with fluconazole, primary screen, CaCi-2 strain, Alamar Blue fluorescence | C. albicans CaCi-2 (fluconazole-resistant clinical isolate) + fluconazole, 48 h | growth inhibition, % (no concentration beside the values) | hit rate 0.57% among 300,000 | AID 1979, 2009;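 active means growth inhibition above about 58% in most replicates, limit read from the data, passing the limit was not always enough; inconclusive means exactly half the replicates above a set limit; inactive means most replicates below a set limit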;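 further: all wells also contain fluconazole at 8 µg/ml as a sub-toxic cotreatment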
PP1 counter: PP1-alpha phosphatase inhibitors, primary screen, counter-screen for PP5 inhibitor project, biochemical, fluorescence, OMFP substrate, single point; Serine/threonine-protein phosphatase PP1-alpha catalytic subunit (Homo sapiens), P62136; purified PP1alpha; inhibition, % at 6.7 µM; hit rate 0.9% among 320,000; AID 2235, 2010;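 active means inhibition above the mean inhibition of all tested compounds plus 3 SD, computed separately for each screening campaign, cut at about 15% in these data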
PP1 inh confirm: PP1 phosphatase inhibitors, confirmation, biochemical, fluorescence, OMFP substrate, triplicate; shares compounds with PP1 counter; purified PP1alpha; inhibition, % at 6.7 µM; hit rate 52% among 1,900;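 active means mean PP1 inhibition above a set limit taken from the earlier primary screen, cut at about 15% in these data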
PP5 counter: PP5 phosphatase inhibition by PP1 hits, confirmation, counter-screen for PP1 inhibitor project, biochemical, fluorescence, triplicate; shares compounds with PP1 counter; purified PP5c, OMFP fluorescence; inhibition, % at 6.7 µM; hit rate 4% among 1,900; AID 2360, 2010;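 active means mean PP5 inhibition over triplicate wells above about 9.5% taken from the earlier PP1 screen, limit read from the data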
Mdm2 MdmX conf: Mdm2-MdmX complex disruptors, retested hits, confirmation, luminescence, single concentration | shares compounds with Mdm2-MdmX inh | Mdm2-MdmX binding, luminescent assay | inhibition, % at 8 µM | hit rate 55% among 10,000 | AID 489028, 2010; in the data active means inhibition above about 40%
Full FLuc ctr: full-length luciferase signal inhibition, confirmation, counter-screen for Mdm2/MdmX interaction inhibitor project, cell-based, single concentration, SaOS-2; shares compounds with Mdm2-MdmX inh; SaOS-2 full-length luciferase counterscreen, luminescence; inhibition, % at 8 µM; hit rate 77% among 6,200;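 active means mean inhibition at 8 µM reaching about 37%, which flags the compound as non-specific, limit read from the data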;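 further: p53-null SaOS-2 cells with luciferase driven by a doxycycline-inducible promoter; compound on cells about two nights before reading with doxycycline added after day one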
Hits are given with their value; – = inactive; ? = inconclusive; · = not tested or not shown.

SMILES | CSC inhib | Beta apoptosis | Mdm2-MdmX inh | PP5 inh | Calb FLC | PP1 counter | PP1 inh confirm | PP5 counter | Mdm2 MdmX conf | Full FLuc ctr
COc1ccc(Cl)cc1C(=O)NNC(=O)C1CCCO1 (stereo not drawn) | · | · | – | · | · | · | · | · | · | ·
COc1ccc(Cn2c(SCc3ccc(C)cc3)nc3cc(OC)c(OC)cc3c2=N)cc1Cl | 103 | 110 | 94 | – | – | 21 | – | – | 100 | 51
Cc1ccc(C(=O)n2c(N)nc3ccccc32)cc1 | – | – | 52 | – | – | – | · | · | 44 | 98
COCCN1C(=O)N(c2cccc(C)c2)C(=O)C1CC(=O)Nc1cc(OC)cc(OC)c1 (stereo not drawn) | – | – | – | – | – | – | · | · | · | ·
COc1ccc2c(Cl)c(C(=O)N/N=C/c3ccc4c(c3)OCO4)sc2c1 | – | – | – | – | – | 20 | 48 | – | · | ·
O=C(NCC1CCCO1)c1ccc2[nH]c3c(c2c1)CCCC3 (stereo not drawn) | · | · | – | · | · | · | · | · | · | ·
NC(=O)[C@H]1CC2(CC(c3cccc(NC(=O)COc4ccc(Cl)cc4)c3)=NO2)CN1C(=O)C(c1ccccc1)c1ccccc1 (stereo partly drawn) | – | – | 60 | – | – | 16 | · | · | – | ·
O=C(NCCC1CCCCN1S(=O)(=O)c1ccc(Cl)cc1)C(=O)NCc1ccncc1 (stereo not drawn) | – | · | – | – | – | 31 | – | – | · | ·
Cc1cc(Nc2ccccc2)n(-c2nc3ccccc3[nH]2)n1 | – | – | 53 | – | – | – | · | · | – | ·
CCc1ccc(S(=O)(=O)/N=C2\C=C(Nc3ccc(C(=O)O)cc3)C(=O)c3ccccc32)cc1 | · | 103 | 80 | 11 | – | 15 | 16 | 44 | 52 | –
CCCCCCCC(=O)Nc1cc(C(=O)NCCC)ccc1N1CCC2(CC1)CC(c1cccc(Br)c1)=NO2 | – | – | – | – | – | – | · | · | · | ·
Cc1nnc(Sc2nc3ccccc3o2)c2ccccc12 | – | – | – | – | – | – | · | · | · | ·
COc1ccc(CC(=O)NCC2CCCN(Cc3cc(OC)cc(OC)c3)C2)cc1 (stereo not drawn) | – | · | – | – | – | – | · | · | · | ·
Cc1c2ccccc2cc[n+]1CCCS(=O)(=O)[O-] | – | – | – | – | – | – | · | · | · | ·
CCOc1cccc(-c2nn(-c3ccccc3)cc2/C=C(/C#N)C(=O)NCCCn2ccnc2)c1 | – | – | 77 | – | – | 26 | 17 | – | – | 51
CCOc1ccc(-n2nnnc2SCC(=O)Nc2cccc(O)c2)cc1 | – | – | – | – | – | – | · | · | · | ·
Cc1cc(C)n(-c2nc(Nc3ccccc3C)nc(-n3nc(C)cc3C)n2)n1 | – | · | 67 | – | – | 36 | 38 | – | – | ·
CC[C@@H](C)[C@H](CNC)NC[C@@H](Cc1cccc2ccccc12)NCCc1cccc(C(F)(F)F)c1 | ? | – | 100 | – | 112 | 25 | – | – | 100 | 52
CCCSc1nc2sc3c(c2c(=O)n1CC)CC(C)(C)OC3 | – | – | – | – | – | – | · | · | · | ·
CC(=O)c1c(C)oc2ccc(N(C(C)=O)S(=O)(=O)c3ccc(Cl)c([N+](=O)[O-])c3)cc12 | – | – | 98 | – | – | – | · | · | 95 | 57
CCOc1ccc2nc(NC3=NC(c4ccc(OC)cc4)CC(=O)N3)nc(C)c2c1 (stereo not drawn) | 76 | – | 98 | – | – | 39 | – | – | – | –
Cc1cc(/C=N/n2cnnc2)c(C)n1-c1ccc(OCc2ccc(Cl)cc2)cc1 | – | 122 | 61 | – | – | 28 | 26 | – | 62 | 92
COc1ccc(Cn2c(SCc3cc(C)ccc3C)nc3cc(OC)c(OC)cc3c2=N)cc1 | 142 | 105 | 84 | – | – | 23 | – | – | 100 | 51
N=C1C(c2nc3ccccc3s2)=C(O)CN1NC(=O)c1ccccc1[N+](=O)[O-] | – | – | 54 | – | – | 21 | 25 | – | – | ·
Cc1ccc(S(=O)(=O)c2nc(S(=O)(=O)c3ccccc3)sc2N2CCN(CCO)CC2)cc1 | · | · | 53 | – | – | – | · | · | – | ·
SMILES | CSC inhib | Beta apoptosis | Mdm2-MdmX inh | PP5 inh | Calb FLC | PP1 counter | PP1 inh confirm | PP5 counter | Mdm2 MdmX conf | Full FLuc ctr
CCCCOc1ccc(C(O)C(CN2CCCCC2)c2ccccc2)cc1 (stereo not drawn) | · | – | – | – | – | – | · | · | · | ·
CCOC(=O)c1cc(-c2ccccc2)sc1NC(=O)c1ccc(OC)cc1 | – | – | 75 | – | ? | – | · | · | – | ·
CCC(C)(C)NC(=O)c1ccc2c(c1)N(CC(=O)NC1CCCC1)C(=O)C(C)(C)O2 | · | – | – | – | – | – | · | · | · | ·
N=C1/C(=C\c2ccc(-c3cc(Cl)cc(Cl)c3)o2)C(=O)N=C2SC=C(c3ccccc3)N12 | – | – | – | – | – | – | · | · | · | ·
COc1cc(-c2nc3cnccn3c2NC(C)(C)CC(C)(C)C)ccc1O | – | – | – | – | – | – | · | · | · | ·
COc1ccc(OC)c(NC(=O)CN(C)CC(=O)Nc2ccccc2Br)c1 | – | – | – | – | – | – | · | · | · | ·
COC(=O)c1ccc(-c2ccc(Cl)cc2)nc1C | · | – | – | – | – | – | · | · | · | ·
CC(=O)Nc1nc(SCC(=O)Nc2nnc(C)s2)[nH]c(=O)c1NC(=O)c1cccs1 | – | – | – | – | – | – | · | · | · | ·
Cc1cc(C)n(-c2nc(Nc3ccccc3C(F)(F)F)nc(-n3nc(C)cc3C)n2)n1 | – | 82 | 69 | – | – | 30 | 17 | – | – | ·
CCOC(=O)c1c(CSc2ccc(CC)cc2)oc2ccc(O)c(CN(C)C)c12 | 81 | – | 86 | – | – | 18 | – | – | 44 | 63
CCc1ccccc1OCC(=O)Nc1nc(-c2cccnc2)cs1 | – | – | 67 | 10 | – | 45 | 44 | – | 69 | –
